Screening data (PubChem)
An excerpt weighted towards active compounds, which were near 3% of everything screened.
HEK293 viab: counter-screen for SNCA expression inhibitors: cell viability; HEK-293-SNCA-luc viability, GF-AFC fluorescence, 24 h; Potency, µM (titrated, usually from 57.1 µM), most hits filed as cytotoxic; actives 0.12% (n = 150,000); AID 1671193; further: nearly all actives have a fitted effect of over 30% in size
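HEK-293-SNCA-luc cells (1500/well) plated 24 h, then exposed 24 h to a dilution series; GF-AFC added 30 min at 37C, fluorescence 405/540 nm; normalised to medium-only and DMSO wells, Hill fit.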
KDM5B inhibitor: blocks human KDM5B histone demethylase activity; Q9UGL1; KDM5B demethylase, FDH-coupled NADH fluorescence (FDH is formaldehyde dehydrogenase); Potency, µM (titrated, usually from 57.7 µM), hits mostly inhibitors; actives 2.6% (n = 220,000); AID 1347165; further: nearly all actives have a fitted effect of over 70% in size
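Measured: NADH fluorescence change, 30 min, RT. System: KDM5BΔAP 200 nM final, H3K4me3 peptide, α-KG, Fe(II), ascorbate, NAD⁺ plus FDH, pH 7.5 HEPES. Compounds: titrated, 10 min pre-incubation with enzyme.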
SNCA expr inh: inhibitors of alpha-synuclein (SNCA) gene expression | Potency, µM (series often up to 57.2 µM), actives largely listed as inhibitors | AID 1671194 | actives 0.17% (n = 140,000) | HEK-293 SNCA-luciferase knock-in, luminescence, 24 h; further: nearly all actives have a fitted effect of over 45% in size
IP6K1 inhibitor: IP6K1 kinase inhibition | Q92551 | IP6K1 kinase, ADP-Glo luminescence, 2 h; active compounds read low | activity change, % (series mostly up to about 58 µM) | actives 0.81% (n = 140,000) | AID 1645851; in the data active means activity change below about -25%
Target sequence (Q92551 whole entry, looked up): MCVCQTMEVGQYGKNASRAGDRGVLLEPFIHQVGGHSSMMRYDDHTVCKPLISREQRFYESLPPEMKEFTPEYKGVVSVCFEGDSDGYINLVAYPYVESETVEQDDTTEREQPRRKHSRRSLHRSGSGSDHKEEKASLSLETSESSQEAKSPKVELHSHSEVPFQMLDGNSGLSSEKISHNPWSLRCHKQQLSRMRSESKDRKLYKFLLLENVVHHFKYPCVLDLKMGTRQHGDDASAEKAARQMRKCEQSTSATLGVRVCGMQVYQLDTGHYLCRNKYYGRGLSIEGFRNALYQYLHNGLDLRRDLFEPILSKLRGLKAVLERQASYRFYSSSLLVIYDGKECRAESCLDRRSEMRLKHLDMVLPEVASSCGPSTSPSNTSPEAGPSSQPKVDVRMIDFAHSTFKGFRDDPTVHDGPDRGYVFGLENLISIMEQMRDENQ
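ADP-Glo luminescence measures ADP made by human IP6K1 during a 2 h RT reaction with ATP/IP6 (mix at 1.3 mM/130 uM); top library doses 57.5 and 19.1 uM final.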
Each line names hits and unclear results; the compound was inactive in the other large screens; ! = not confirmed by another sample. Unless noted, the call rests on the fitted dose curve; in most records, active means well fitted curve in the direction sought with a large enough effect; inconclusive means small, poorly fitted or top-dose-only effect, or another doubt; inactive means no such curve, though single readings can be large; an effect the other way counts as inactive or inconclusive.

CCn1c2ccccc2c2cc(CN3CCN(Cc4ccc(Br)cc4)CC3)ccc21	KDM5B inhibitor inconclusive, IP6K1 inhibitor -58.0
CCc1cnc(N2CCC(COc3ccc4c(cnn4CCC(=O)O)c3)CC2)nc1	KDM5B inhibitor 40µM
CC(=O)N1CCN(Cc2nnc3cc(-c4nc(-c5ccccc5)no4)ccn23)CC1	KDM5B inhibitor 6.3µM
Cn1ccc2c(C(=O)NCc3cccnc3)nc(-c3cccc(N4CCOCC4)c3)cc21	none
O=C(NC1CCCC1)C1CCCN(C2CCN(C3Cc4ccccc4C3)CC2)C1 (stereo unspecified)	KDM5B inhibitor 32µM
O=C(NCc1ccc(F)cc1)c1nc(-c2cccc(F)c2)c2cnccn12	none
Cc1nn(-c2ccccc2)c2c1C(C)N(C1CCCN(C(=O)Nc3ccccc3)C1)C2=O (stereo unspecified)	none (no result: HEK293 viab, KDM5B inhibitor, SNCA expr inh)
Cc1c(-c2ccccc2F)[nH]c2ccc(CNC(=O)CCc3cnccn3)cc12	KDM5B inhibitor 13µM
O=C(NCCc1ccccc1F)c1nc2sccn2c1-c1ccccc1	none (no result: KDM5B inhibitor)
O=C(NCc1cccc(C(F)(F)F)c1)c1nc2sccn2c1-c1cccnc1	none (no result: KDM5B inhibitor)
N#Cc1cccc(N2CCC3(CCC(=O)N(CC4CCCO4)C3)CC2)n1 (stereo unspecified)	KDM5B inhibitor 25.1µM
C=CCNC(=O)N[C@H]1C[C@H]2C(=O)Nc3ccc(-c4cccs4)cc3C(=O)N2C1	KDM5B inhibitor inconclusive
CCC(O)c1cc2n(n1)CCN(C(=O)CCc1cn3ccccc3n1)C2 (stereo unspecified)	KDM5B inhibitor 11.2µM
CC1(COCC2CC2)COc2ccc(C(=O)NCc3ccccc3)cc2N1 (stereo unspecified)	KDM5B inhibitor 35µM
COc1ccc(NC(=O)N2C[C@@H]3C[C@H](C2)c2ccc(NC(=O)Nc4cccc(C#N)c4)c(=O)n2C3)cc1	KDM5B inhibitor 28µM, SNCA expr inh inconclusive
COc1ccc2cc(C(=O)N3CCC(Cc4ccc(C(=O)NC5CC5)cc4)CC3)[nH]c2c1	KDM5B inhibitor 35µM
O=C(Nc1cccc(Cl)c1)c1ccc2nc(-c3ccncc3)oc2c1	none (no result: KDM5B inhibitor)
O=C(CCc1ccccc1)N1CCc2nc3cc(-c4ccccc4)[nH]n3c(=O)c2C1	KDM5B inhibitor inconclusive
CCCc1noc(-c2cccn3c(CNC(=O)c4ccccc4F)nnc23)n1	KDM5B inhibitor inconclusive
Cc1ccc(-c2ccccc2CN2CCN(C(=O)c3ccc(Cl)nc3)CC2)cc1Cl	none (no result: KDM5B inhibitor)
CN(C)C[C@@H]1CN(c2ncccn2)C[C@H]1NC(=O)Cc1cccc(F)c1	KDM5B inhibitor 25µM
O=C(NCc1nnc2cc(-c3nc(C4CC4)no3)ccn12)c1ccc(F)cc1	none
COc1ccc(Nc2ccnc(N3CCN(C(=O)c4ccccc4F)CC3)n2)cc1	none (no result: KDM5B inhibitor)
O=C(N[C@H]1[C@H](O)[C@H](O)C[C@@H]1c1ccc(N2CCOCC2)nc1)c1nc2ccccc2s1	none
CCc1noc(-c2cccn3c(CNC(=O)c4ccccc4OC)nnc23)n1	KDM5B inhibitor inconclusive
COc1cccc(C(=O)NC2CCCN(Cc3ccc(-c4cccc(OC)c4)cc3)C2)c1 (stereo unspecified)	HEK293 viab inconclusive (no result: KDM5B inhibitor)
Cc1noc(C)c1CCC(=O)NC1CCCc2c1[nH]c1ccccc21 (stereo unspecified)	KDM5B inhibitor 28.2µM
O=C(NCCN[S+](=O)([O-])c1cccc(C(F)(F)F)c1)c1ccc(-c2cccc(C(F)(F)F)c2)cc1	none (no result: HEK293 viab, KDM5B inhibitor, SNCA expr inh)
CNC(=O)c1cc(-c2ccc(Cl)nc2)nc2c1cnn2C	none (no result: KDM5B inhibitor)
O=C1COc2ccc(-c3ccncc3)nc2CN1Cc1ccccc1	KDM5B inhibitor 35µM
COc1ccccc1CCNC(=O)C1CC(=O)N(c2n[nH]c3cccc(F)c23)C1 (stereo unspecified)	KDM5B inhibitor 22.4µM
COc1ccccc1Nc1ccnc(N2CCC(C(=O)NCCc3ccc(F)cc3)CC2)n1	HEK293 viab inconclusive, SNCA expr inh inconclusive (no result: KDM5B inhibitor)
CCN(CC)c1ccc(C(=O)NCc2nnc3ccc(-c4ccc(C)cc4)nn23)cc1	none
CCn1cc2c3c(cccc31)CN(C(=O)COc1ccc(F)cc1)CC2	KDM5B inhibitor inconclusive
O=C(C1CCCN(Cc2cccc(-c3ccsc3)c2)C1)N1CCCC1 (stereo unspecified)	none (no result: HEK293 viab, KDM5B inhibitor, SNCA expr inh)
O=C(NC1CCNCC1)C1CCCN(c2nc(-c3ccccc3)nc3c2CCC3)C1 (stereo unspecified)	KDM5B inhibitor inconclusive
COc1ccc(NC(=O)Cn2c(N3CCCCC3)nc(C)c(C)c2=O)cc1Cl	HEK293 viab inconclusive
CCCc1noc(-c2cccn3c(CNC(=O)c4ccccc4C)nnc23)n1	KDM5B inhibitor 13µM
Cc1ccc(-c2cccc(CN3CCCC(NC(=O)c4c(C)noc4C)C3)c2)cc1Cl (stereo unspecified)	SNCA expr inh inconclusive (no result: KDM5B inhibitor)
O=C(NCc1nnc2ccc(-c3ccc(Cl)cc3)nn12)c1cc(F)ccc1F	KDM5B inhibitor inconclusive
COc1ccccc1-c1nc(-c2nnn3c2COC(c2ccccc2Cl)C3)no1 (stereo unspecified)	KDM5B inhibitor 28µM
O=C(COc1ccccc1)N[C@H]1[C@H](O)[C@H](O)C[C@@H]1c1ccc(N2CCOCC2)nc1	KDM5B inhibitor 31.6µM
CCN(CC)C(=O)c1ccc(-c2nnc3ccc(NC(=O)C4CC4)cn23)cc1	KDM5B inhibitor 22µM
Cc1cn2nc(C(=O)Nc3ccc(C)c(F)c3)cc2c(N2CCSCC2)n1	KDM5B inhibitor 25µM
CCNc1cc(N2CCC(CCC(=O)Nc3cccc(OC)c3)CC2)ncn1	SNCA expr inh 7.94µM
CC(C)C[C@H](NC(=O)[C@@H](NC(=O)c1cccc(-c2ccccc2)n1)[C@@H](C)O)B(O)O	HEK293 viab 0.047µM!, SNCA expr inh 0.061µM (no result: KDM5B inhibitor)
CCc1cccc(NC(=O)N2CCc3nc4cc(-c5ccc(OC)cc5)[nH]n4c(=O)c3C2)c1	KDM5B inhibitor inconclusive, SNCA expr inh inconclusive
CCC1=C(C(=O)OC)C(c2ccccc2C)N2C(CC(=O)NCC3CC3)=CSC2=N1 (stereo unspecified)	KDM5B inhibitor 31.6µM
O=C(Nc1ccc(Cl)cc1)N1CCCC(C(=O)N2CCC(N3Cc4cccn4C3=O)CC2)C1 (stereo unspecified)	none (no result: KDM5B inhibitor)
O=C(c1ccc(Cn2cccn2)o1)N1CCCC2(CCC(=O)N(C3CC3)C2)C1 (stereo unspecified)	none
Cc1c(-c2ccccc2F)[nH]c2ccc(CNC(=O)CCc3cc(=O)[nH]o3)cc12	KDM5B inhibitor inconclusive, SNCA expr inh inconclusive
COc1cccc([S+](=O)([O-])N2CCn3c(nn(-c4ccc(F)cc4F)c3=O)C2)c1	KDM5B inhibitor 25.1µM
CNC(=O)[C@@H]1CN(C(=O)c2sccc2C)C[C@H]1c1nc(COC)no1	none
Cn1c(CNC(=O)C2(C)CCCCC(=O)N2)nc2ccccc21 (stereo unspecified)	none
Cc1nn(-c2ccccc2)c2c1C(C(C)C)N(C1CCCN(C(=O)Nc3ccccc3)C1)C2=O (stereo unspecified)	none (no result: HEK293 viab, KDM5B inhibitor, SNCA expr inh)
COc1cc(Cl)ccc1-c1ccc(COc2ccc3c(cnn3CCC(=O)O)c2)cc1	KDM5B inhibitor inconclusive
COc1cccc(CNC(=O)c2ccc3nnc(-c4ccc(Cl)cc4)n3c2)c1	none (no result: KDM5B inhibitor)
Cc1noc(-c2ccn3c(CNC(=O)Cc4ccccc4Cl)nnc3c2)n1	KDM5B inhibitor 25µM
